Measurements: PubChem BioAssay
Results with a measured potency or affinity are listed apart. Calls of active or inactive are those of the source.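 How the source made its calls: active means a fitted half-maximal concentration no higher than twice the top valid tested dose, with signal falling as cells die; inconclusive means flat curve between -70% and -30%, or poor fit; inactive means the rest, including signal rising instead of falling.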

Assay: viability loss in HeLa cells – cell-based, ATP luminescence, cherry-pick samples, cytotoxicity control, dose response (AID 687004)
Conditions: ATP luminescence (CellTiter-Glo), 48 h; series mostly up to 26 µM

SMILES	outcome
CCc1ccc(C(=O)NC(=S)Nc2ccccc2N2CCOCC2)cc1	inactive
CC(NC(=O)COc1ccccc1C(C)(C)C)c1ccccc1 (stereo not given)	inactive
Cc1ccc(S(=O)(=O)N2CC[C@@H]3[C@H]2c2cc(-c4ccccc4F)ccc2N[C@@H]3CO)cc1	inactive
COc1cccc(NC(=O)CN2CCN(S(=O)(=O)c3ccc(C(C)C)cc3)CC2)c1	inactive
CC12CC3CC(C)(C1)CC(C(=O)NC(=S)N1CCCCC1)(C3)C2	inactive
O=C(CN(c1ccc(F)cc1)S(=O)(=O)c1ccccc1)NC1CC2CCC1C2 (stereo not given)	inactive
O=C(C[C@H]1CC[C@H]2[C@@H](COC[C@H](O)CN2C(=O)Nc2ccc3c(c2)OCO3)O1)N1CCN(c2ccccc2)CC1	inactive
C[C@@H]1CN([C@H](C)CO)C(=O)c2cccc(NC(=O)c3ccncc3)c2O[C@H]1CN(C)C(=O)Nc1ccc(C(F)(F)F)cc1	inactive
CCc1ccc(NC(=O)[C@H](C)NC(=O)C2CCN(C(=O)[C@@H](N)C(C)C)CC2)cc1	inactive
O=C(Oc1ccc2c3c(c(=O)oc2c1)CCCC3)c1ccco1	inactive
O=C1CCC(C(=O)Nc2ccc([N+](=O)[O-])cc2)N1 (stereo not given)	inactive
CCCC(=O)Nc1ccc2c(c1)OC[C@@H](C)N(Cc1ccccn1)C[C@@H](C)[C@H](OC)CN(C)C2=O	inactive
CCN(C(=O)CSc1ncnc2c1cnn2-c1ccccc1)C1CCS(=O)(=O)C1 (stereo not given)	inactive
Cc1ccc(C(=O)n2nnc3ccccc32)cc1[N+](=O)[O-]	inactive
COC(=O)C1=C(C)N(Cc2ccc(F)cc2)C(=S)NC1c1cccc(OC)c1 (stereo not given)	inactive
